# From PubChem BioAssay (NCATS)
# Results filed as inconclusive are left out. Where a call stands in place of a potency, no number is given. Activity calls are given as the source filed them. Calls follow the shape of the dose curve; as a rule, active = well fitted cell-killing curve with a large enough effect; inconclusive = small, poorly fitted or top-dose-only effect; inactive = no such curve, though single readings can be large or run the other way.
# Assay: qHTS of pediatric cancer cell lines to identify multiple opportunities for drug repurposing: Primary screen for SK-N-SH cells (AID 1347098); also: nearly all actives have a fitted effect of over 65% in size
# Conditions: SK-N-SH viability, CellTiter-Glo luminescence, 48 h; series mostly up to 57 µM
# Outline: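 Cells (500-1,000/well) rested 5 h, then received compounds for 48 h; metabolically active cells were measured by CellTiter-Glo luminescence. Final concentrations spanned up to 46 µM (MIPE, 11-point) or 0.59 nM-46 µM (NPC, 8-point) in primary screens, 11-point in follow-ups.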
# Potency is read from the fitted curve at half-maximal effect.
row,Structure (SMILES),Potency
1,COCC(=O)N(c1c(C)cccc1C)C(C)C(=O)OC (stereo unspecified),inactive
2,Cc1c(Cl)c(=O)oc2cc(OP(=O)(OCCCl)OCCCl)ccc12,inactive
3,CCOC(=O)NC(O)C(Cl)(Cl)Cl (stereo unspecified),inactive
4,CN1C(=O)CN=C(c2ccccc2)c2cc(Cl)ccc21,inactive
5,CCCN(CCC)CCc1c[nH]c2ccccc12,inactive
6,CC(C)[N+](C)(CCC(C(N)=O)(c1ccccc1)c1ccccc1)C(C)C,inactive
7,CCCCCCCCC(=O)NCc1ccc(O)c(OC)c1,0.0014 µM (active)
8,CNC(=O)NC(O)C(Cl)(Cl)Cl (stereo unspecified),inactive
9,CCOC(=O)C1(c2ccccc2)CCN(CCc2ccc(N)cc2)CC1,inactive
10,CC1N=C(N)OC1c1ccccc1 (stereo unspecified),inactive
11,ClCCCN1CCN(c2cccc(Cl)c2)CC1,inactive
12,C=CCOC(Cn1ccnc1)c1ccc(Cl)cc1Cl (stereo unspecified),inactive
13,COc1ccc2[nH]cc(CCN(C(C)C)C(C)C)c2c1,36.1 µM (active)
14,CC(Cc1ccccc1)NCCCCl (stereo unspecified),inactive
15,O=C1CN2CCOC2(c2ccccc2Cl)c2cc(Cl)ccc2N1 (stereo unspecified),inactive
16,C[N+]1(CCC(C(N)=O)(c2ccccc2)c2ccccc2)CCCCC1,inactive
17,CN1C(=O)[C@@H](NC(=O)c2cc3ccccc3[nH]2)N=C(c2ccccc2)c2ccccc21,inactive
18,CCOC(C(=O)OCCN(C)C)(c1ccccc1)c1ccccc1,inactive
19,C[C@]12CC[C@H](O)CC1=CC[C@@H]1[C@@H]2CC[C@]2(C)C(=O)CC[C@@H]12,inactive
20,COc1cc(C[C@@H](C)N)c(OC)cc1Br,inactive
21,CCC1(CC)C(=O)NC(=O)NC1=O,inactive
